# Vaccinia mCherry: qHTS for Stage-Specific Inhibitors of Vaccinia Orthopoxvirus: mCherry Reporter Primary qHTS; Vaccinia virus mCherry reporter infection, fluorescence; Potency, µM (doses to about 36.5 µM), for the others: top-dose activity change, negative = inhibition, usual class: inhibitors; 0.63% of 310,000 active; calls by dose curve; tested in A549 cells; also: potency is read from the fitted curve at half-maximal effect; nearly all actives have a fitted effect of over 35% in size
# Vaccinia Venus: qHTS for Stage-Specific Inhibitors of Vaccinia Orthopoxvirus: Venus Reporter Primary qHTS | Vaccinia virus Venus reporter expression, fluorescence | Potency, µM (titrated, usually from 36.5 µM), for inactives: at the highest dose activity change, negative = inhibition, actives largely listed as inhibitors | 0.46% of 330,000 active | AID 720580, 2013; calls by dose curve; tested in A549 cells; also: potency is read from the fitted curve at half-maximal effect; nearly all actives have a fitted effect of over 30% in size
# Marburg entry inh: qHTS for inhibitors of binding or entry into cells for Marburg Virus; Potency, µM (top dose mostly 37.8 µM), inactives show at the top dose activity change, negative = inhibition, usual class: inhibitors; 1.8% of 300,000 active; Marburg virus pseudotyped entry inhibition, cell reporter; calls by dose curve; tested in HEK293 cells; also: potency is read from the fitted curve at half-maximal effect
# FMDV inh: High Throughput Screening for Foot and Mouth Disease Virus Antivirals. FMDV antiviral cell-based qHTS. Potency, µM (top dose mostly 57.9 µM), for inactives: at the highest dose activity change, negative = inhibition, hits mostly inhibitors. 1.2% of 410,000 active. AID 1159524, 2015; calls by dose curve; tested in HEK293T cells; also: read-out not given here; potency is read from the fitted curve at half-maximal effect; nearly all actives have a fitted effect of over 45% in size
# HCMV inh: qHTS Assay for inhibitors of the human cytomegalovirus (HCMV) | HFF cells, HCMV-luciferase reporter, 72 h; stronger effect = lower value | activity change, negative = inhibition, % at 57.5 µM | 4.5% of 410,000 active | AID 1259415, 2018; in the data active = activity change below about -60%; inconclusive = no clear call, values can overlap the other calls; inactive = above about -39%
#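 Screen run at 2 compound doses on HFFs infected with reporter HCMV, MOI 1 PFU/cell. Luciferase activity from cell lysates at 72 h post infection gave inhibition relative to buffer-only and Salinomycin wells.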
# Lassa entry inh: qHTS for Inhibitors of binding or entry into cells for Lassa Virus. Lassa virus pseudotype entry inhibition, cell reporter. Potency, µM (top dose mostly 37.9 µM), for the others: at the top dose activity change, negative = inhibition, actives largely listed as inhibitors. 1.2% of 300,000 active; calls by dose curve; tested in HEK293 cells; also: potency is read from the fitted curve at half-maximal effect; nearly all actives have a fitted effect of over 50% in size
# The depositor's hits bear a star; i = inactive; ? = inconclusive; · = no result given; [ ] = another dose, or the depositor's remark. Shown are actives, neighbours in structure and some others; about 6.5% of the full set was active somewhere. % is scaled to controls: 0 for no effect and ±100 for the full control effect.
SMILES,Vaccinia mCherry,Vaccinia Venus,Marburg entry inh,FMDV inh,HCMV inh,Lassa entry inh
COc1ccc(CN(Cc2ccccc2)C(=O)Nc2ccccc2)cc1COc1ccc(NC(C)=O)cc1,-23.3%,-18.6%,·,·,·,·
O=[N+]([O-])c1ccc(S(=O)(=O)N2CCN(c3nc(-c4cccs4)nc4ccccc34)CC2)cc1,-15.5%,-11.8%,·,·,·,·
COc1ccc(CNC(=O)Cn2ncn3nc(-c4cccs4)cc3c2=O)cc1,-6.3%,-10.0%,9.2%[46.1 µM],-3.6%,-16.5,3.5%[46.1 µM]
CCCc1nc(SCC(=O)c2ccc(OC)cc2)c2ccccc2n1,i,-20.5%,?,?,-83.0*,-19.5%[46.1 µM]
O=S1(=O)CCSC[C@@H](CN2CCCC2)N1,·,·,·,·,-5.3,?
CCS(=O)(=O)c1cc([N+](=O)[O-])c(Sc2ccccc2NC(C)=O)s1,i[7.34 µM],-0.2%[7.34 µM],?,15.8µM*,?,?
CCc1c(-c2ccc(Cl)cc2)ncn1Cc1cccc(-c2ccccc2)c1,?,?,·,?,-35.1,·
CCOC(=O)[C@@H]1CSCCS(=O)(=O)N1C(=O)[C@H](CC(C)C)NC(=O)OC(C)(C)C,·,·,·,·,-9.6,?
OC1(c2ccc(Cl)cc2)CCN(Cc2cn[nH]c2-c2ccc(F)cc2)CC1,-10.9%,-2.8%,?,-17.6%,-77.7*,1.0%[46.1 µM]
Cc1nn(Cc2ccccc2Cl)c(C)c1NC(=O)C1C2CCC(O2)C1C(=O)O (stereo unspecified),-12.4%,-14.5%,-1.7%,1.8%,-7.8,?
COc1ccc(S(=O)(=O)c2c(O)c(C)cc(NC(=O)c3ccccc3)c2C(C)C)cc1,0.7%,-9.3%,-16.5%[46.1 µM],-2.5%,-63.3*,-5.6%[46.1 µM]
CC(CCC(=O)OC[C@H]1O[C@H](C#Cc2ccccc2)C=C[C@H]1Oc1ccc(C)cc1)=NOC[C@@H](O)COCc1ccco1,·,·,-9.6%[14.2 µM],·,·,·
Cc1cccc(NS(=O)(=O)c2ccc3c(c2)n(C)c(=O)n3C)c1C,-21.8%,-21.6%,·,-6.7%,53.1,-27.9%[46.1 µM]
COc1ccc(Nc2nc3[nH]c(=O)cc(O)c3s2)cc1,0.9%,4.9%,?,-3.1%,-25.3,?
CCOc1cc(CNC(=O)c2ccc(C)c(NC(=O)c3nsc4ccccc34)c2)ccc1OC,-13.3%,-8.9%,·,-18.6%,12.6,?
COc1cc(C2C(C(=O)Nc3ccccc3)=C(C)Nc3nnnn32)cc(OC)c1OC (stereo unspecified),-16.8%,-9.4%,22.2%[46.1 µM],5.6%,-105.9*,-1.0%[46.1 µM]
CN(C)CCNC(=S)Nc1ccc(-c2nc3ccccc3[nH]2)cc1,·,·,?,36.2%,116.1,8.5%
COc1ccc(-n2nc([N+](=O)[O-])c(=NC3CCN(Cc4ccccc4)CC3)n2O)cc1,?,?,?,28.7%,-62.6*,-0.6%[46.1 µM]
O=C(C1CCCN(S(=O)(=O)c2ccc(Br)s2)C1)N1CCN(c2ccccc2)CC1 (stereo unspecified),-17.4%,-22.6%,?,?,-12.9,?
Cc1sc2ncnc(N3CCC(C(=O)NNC(=O)c4ccc(Cl)cc4)CC3)c2c1C,-14.9%,-21.2%,-27.4%,25.1µM*,?,12.8%
CCCOC(=O)Cn1c(=O)c2cc3c(=O)n(CC(=O)OCCC)c(=O)c3cc2c1=O,-22.9%,-3.7%,10.4%,0.7%,-72.5*,-0.8%
Cc1ccc2nc(-c3ccc4c(c3)OCCO4)cn2c1,i,-18.0%,?,3.16µM*,-103.2*,1µM*
CCCCOc1ccc(C(=O)OCC(=O)NC2CCCC2)cc1,-9.5%,-7.6%,1.8%,-25.4%,-99.7*,?
CC1(c2ccc3ccccc3c2)NC(=O)N(CC(=O)N2CCN(Cc3ccc(C#N)cc3)CC2)C1=O (stereo unspecified),?,?,0.562µM*,?,·,?
CCC(C)n1c(O)c(C=NCCc2ccccc2)c(=O)[nH]c1=S (stereo unspecified),·,·,·,0.0%,8.5,·
SMILES,Vaccinia mCherry,Vaccinia Venus,Marburg entry inh,FMDV inh,HCMV inh,Lassa entry inh
O=C(C1CC(=O)N(c2ccc3c(c2)OCCO3)C1)N1CCN(c2ccccc2O)CC1 (stereo unspecified),·,·,·,?,19.6,·
C/C(CCC1CC(C)OC1=O)=N\NC(N)=S (stereo unspecified),·,·,·,3.7%,-34.8,·
CCOc1ccccc1NC(=O)CSc1ncc(S(=O)(=O)c2ccc(C)c(C)c2)c(N)n1,-12.3%,-11.6%,·,?,-37.8,-27.6%[46.1 µM]
CC1C(=O)C(C)(C)C(=O)OC1c1ccc([N+](=O)[O-])cc1 (stereo unspecified),·,·,·,6.9%,-104.0*,·
O=C(Nc1cccc(S(=O)(=O)Nc2ccc(Cl)cc2)c1)c1cc2c(s1)CCCC2,?,?,?,-10.5%,-74.8*,?
C#CCOCCOCCOCCNc1nc(N2CCN(C(=O)CCCCCCCCCCNC(=O)[C@H](CCCCN)n3cc(CCO)nn3)CC2)nc(N2CCN(C(=O)CCCCCCCCCCNC(=O)[C@H](CCCN=C(N)N)n3cc(C[C@@H](C)CC)nn3)CC2)n1,?,10µM*,·,?,·,·
CC(C)c1ccc2c(c1)C(N1CCN(C)CC1)Cc1cccnc1S2 (stereo unspecified),-4.8%,-10.6%,11.2µM*,-21.0%,4.0,-9.6%[46.1 µM]
Cc1nnc2ccc(N3CCN(C(=O)c4ccccc4)CC3)nn12,8.0%,-1.4%,-0.5%,-16.7%,7.8,·
CCn1c(=O)[nH]c2cc(C(=O)N3CCN(c4ccccc4)CC3)ccc2c1=O,·,·,11.2%,11.9%,113.0,-5.7%
CCc1cccc(-n2c(=O)c3cccnc3n2CC(=O)Nc2c(C)cc(C)cc2C)c1,3.4%[7.34 µM],-1.4%[7.34 µM],·,-20.3%,6.3,27.1%[46.1 µM]
Cc1ccc(S(=O)(=O)N2C[C@H]3n4c(=O)ccc(=O)n4C[C@H](OC(=O)NCc4ccco4)[C@@]3(O)C2)cc1,-29.3%,-23.8%,·,?,-14.1,·
C=CCn1c(SCCC)nc2ccccc2c1=O,-23.8%,6.9%,·,·,·,·
COc1ccc(NC(=O)c2ccc(-c3ccccc3)cc2)cc1S(=O)(=O)N1CCOCC1,?,-28.6%,-7.7%[46.1 µM],3.55µM*,-68.1*,-2.7%
C[C@@H](CSc1ccccc1)CN1CC[C@H](NC(=O)OCc2ccccc2)CCC1=O,-0.4%,?,·,-26.3%,-78.1*,·
Cc1cccc(NC(=S)N=Nc2c(O)n(CN3CCOCC3)c3ccccc23)c1C,·,·,-1.2%,?,-77.2*,·
O=C(C[n+]1cccc2cc(Cl)ccc21)c1ccc(I)cc1,-15.6%,78.1%,·,·,·,·
CCOc1ccc(Nc2oc(-c3ccc(Cl)cc3)nc2C#N)cc1,?,?,7.3µM*,46.4%,73.9,16.4µM*
O=C(COc1ccccc1)NCc1nnc2c3ccccc3c(-c3ccccc3)nn12,-9.3%,-12.7%,·,-13.2%,-63.0*,·
CCOc1ccc(CNC(=O)Cn2cc3c(n2)-c2c(oc(C(=O)N4CCOCC4)c2C)CC3)cc1,-2.2%,-22.0%,·,-29.8%,-63.2*,-26.7%[46.1 µM]
COc1ccc(NC(=O)CSc2nccn2-c2ccccc2)cc1,·,-16.1%,25.6%[46.1 µM],-2.1%,6.3,-0.7%
CN1CCN(c2ncc3nc(-c4ccccc4)c(=O)n(Cc4ccc(F)cc4)c3n2)CC1,·,·,·,-8.5%,·,·
CN(c1ccccc1)S(=O)(=O)c1cccc(C(=O)N2CCN(c3ccccn3)CC2)c1,·,?,-21.6%,39.8µM*,-14.7,?

# Source: PubChem (National Center for Advancing Translational Sciences (NCATS))
